Source: PubChem BioAssay
FMDV antiviral: antivirals against foot and mouth disease virus | 1.2% of 410,000 active | Potency, µM (doses to about 57.9 µM), without a hit: at the highest dose activity change, negative = inhibition, hits mostly inhibitors | FMDV antiviral cell-based qHTS; calls by dose curve; tested in HEK293T cells; also: read-out not given here; potency is read from the fitted curve at half-maximal effect; nearly all actives have a fitted effect of over 45% in size
Lassa entry inh: blocks Lassa virus binding to or entry into cells | Lassa virus pseudotype entry inhibition, cell reporter | Potency, µM (titrated, usually from 37.9 µM), for inactives: at the highest dose activity change, negative = inhibition, actives largely listed as inhibitors | 1.2% of 300,000 active | AID 540256; calls by dose curve; tested in HEK293 cells; also: potency is read from the fitted curve at half-maximal effect; nearly all actives have a fitted effect of over 50% in size
HCMV inh: human cytomegalovirus inhibition. activity change, negative = inhibition, % at 57.5 µM. 4.5% of 410,000 active. AID 1259415. HFF cells, HCMV-luciferase reporter, 72 h; active compounds read low; in the data active = activity change below about -60%; inconclusive = no clear call, values can overlap the other calls; inactive = above about -39%
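Screen run at 2 compound doses on HFFs infected with reporter HCMV, MOI 1 PFU/cell. Luciferase activity from cell lysates at 72 h post infection gave inhibition relative to buffer-only and Salinomycin wells.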
Marburg entry inh: Marburg virus entry inhibition. 1.8% of 300,000 active. Potency, µM (doses to about 37.8 µM), for the others: at the highest dose activity change, negative = inhibition, usual class: inhibitors. Marburg virus pseudotyped entry inhibition, cell reporter; calls by dose curve; tested in HEK293 cells; also: potency is read from the fitted curve at half-maximal effect
* marks the source's active call; other numbers are inactive results; [ ] = another dose, or the depositor's remark. Rows were chosen to be rich in hits. Some 6.2% of all compounds tested hit in one or more screens of this group. % is scaled to controls: 0 for no effect and ±100 for the full control effect.

Screening COc1ccc(CN2C3CCCC2CC(NC(=O)Nc2ccccc2)C3)cc1 (configuration not stated) returned FMDV antiviral -6%, Lassa entry inh -11%, HCMV inh -9 and Marburg entry inh inconclusive.
`CCOc1ccc(S(=O)(=O)N(C(C)=O)c2ccc3oc(C)c(C(=O)OC)c3c2)cc1` gave FMDV antiviral inconclusive, Lassa entry inh inconclusive, HCMV inh -62* and Marburg entry inh inconclusive.
CCOc1ccccc1NC(=O)CN(c1ccc(OC)cc1OC)S(=O)(=O)c1ccccc1[N+](=O)[O-] was read as FMDV antiviral 13%, Lassa entry inh 1%[46.1 µM], HCMV inh inconclusive and Marburg entry inh 10µM*.
O=C(Cn1c(=O)oc2ccccc21)Nc1nc(-c2ccc(Br)cc2)cs1 was read as FMDV antiviral -24%, Lassa entry inh inconclusive, HCMV inh -61* and Marburg entry inh inconclusive.
O=C(O)c1ccc(-n2nnc3ccccc32)c([N+](=O)[O-])c1 was read as FMDV antiviral 19%, Lassa entry inh 11%, HCMV inh 11 and Marburg entry inh 12%.
For Cc1sc2nc(SCC(=O)C(C)(C)C)n(Cc3ccco3)c(=O)c2c1C the results were FMDV antiviral -20%, Lassa entry inh 8.2µM*, HCMV inh -98* and Marburg entry inh inconclusive.
For CN(C(=O)c1c[nH]c2ccc(S(=O)(=O)Nc3cccc(C(F)(F)F)c3)cc2c1=O)C1CCCCC1 the results were FMDV antiviral -2%, Lassa entry inh -28%[46.1 µM] and HCMV inh -26.
For CCCCc1c(-c2ccccc2Br)ncn1CCc1ccccc1OC the results were FMDV antiviral inconclusive and HCMV inh -93*.
For CN1C(=O)NC(=O)/C(=C/c2ccc([N+](=O)[O-])s2)C1=O the results were FMDV antiviral inconclusive, Lassa entry inh -10%[46.1 µM], HCMV inh 68 and Marburg entry inh 0%[46.1 µM].
C/C(=N\NC(=O)c1cc(C2CC2)nc2ccccc12)c1ccc(O)cc1O was read as FMDV antiviral 4%, Lassa entry inh inconclusive, HCMV inh -61* and Marburg entry inh inconclusive.
For O=c1oc2ccccc2c2c1C(O)CO2 (configuration not stated) the results were FMDV antiviral -26% and HCMV inh -38.
`CCCC(OC(=O)CC1Sc2ccccc2NC1=O)C(=O)NCc1ccco1` (configuration not stated) gave Lassa entry inh inconclusive, HCMV inh -9 and Marburg entry inh inconclusive.
CCOC(=O)c1cc(C)n(CCc2ccccc2)c1C was read as FMDV antiviral 0%, Lassa entry inh -3%, HCMV inh -1 and Marburg entry inh -2%[46.1 µM].
For COc1ccc(OC)c(S(=O)(=O)N2CCC(C(=O)Nc3cc(C)ccc3C)CC2)c1 the results were Lassa entry inh inconclusive, HCMV inh -93* and Marburg entry inh inconclusive.
`COc1cc(/C=N/NC(=O)c2c(C)nc3ccc(Cl)cn23)cc(OC)c1OC` gave FMDV antiviral -5%, Lassa entry inh -9%[46.1 µM], HCMV inh 29 and Marburg entry inh 4.5µM*.
For Cc1cccc(NC(=O)c2ccccc2O)c1C the results were Lassa entry inh 11%, HCMV inh -86* and Marburg entry inh -16%.
COc1ccc(NC(=O)COc2ccc3c(c2)CCC3)cc1S(N)(=O)=O was read as FMDV antiviral -16% and HCMV inh -17.
Screening O=c1c2ccccc2nnn1CSc1nnc(COc2ccc(Cl)cc2)n1Cc1ccco1 returned FMDV antiviral 0%, Lassa entry inh -21%, HCMV inh -60* and Marburg entry inh -1%.
Screening O=C(Nc1ccc(C(=O)OC[C@@H]2CCCN3CCCC[C@H]23)cc1)c1cccc(Br)c1 returned FMDV antiviral -4%, Lassa entry inh -6%, HCMV inh -5 and Marburg entry inh 9.2µM*.
For O=c1c(Cc2ccc(F)cc2)c(O)ccn1C1CCCCC1 the results were FMDV antiviral 0%, Lassa entry inh -12%, HCMV inh -32 and Marburg entry inh 10%.
For CCCCCCC12C(=Cc3cc4c(cc31)OCCO4)c1cc(OC)c(OC)cc1C(CC(=O)NC1CCCCC1)N2C(=O)OC (configuration not stated) the results were HCMV inh -28.
CC(Oc1ccccc1)C(=O)Nc1ccc(C(=O)OCc2cc(=O)n3ccsc3n2)cc1 (configuration not stated) was read as FMDV antiviral 25µM*, Lassa entry inh inconclusive and HCMV inh 6.
Screening CCOc1cc(C(=O)Nc2ccc3nc(N4CCN(C)CC4)cc(C)c3c2)cc(OCC)c1OCC returned FMDV antiviral -29%, Lassa entry inh -20%[46.1 µM], HCMV inh -66* and Marburg entry inh 5.6µM*.
Screening CCOc1ccc(CCNC(=O)c2cccc(S(=O)(=O)N3CCCCC3)c2)cc1OCC returned FMDV antiviral 28µM*, Lassa entry inh -24%, HCMV inh -7 and Marburg entry inh inconclusive.
Screening O=C(NN=Cc1ccccc1O)C(O)c1ccccc1 (configuration not stated) returned FMDV antiviral 69%, Lassa entry inh -22%[46.1 µM], HCMV inh -15 and Marburg entry inh inconclusive.
Screening C=CCNc1nc2c(c(=O)n(C)c(=O)n2C)n1Cc1ccc(F)cc1 returned FMDV antiviral inconclusive and HCMV inh -79*.
For O=C(Nc1ccc(N2CCOCC2)c(Cl)c1)c1ccc2c(c1)OCCO2 the results were FMDV antiviral -17% and HCMV inh -61*.
`COc1cccc(/C=N/Nc2ccnc(=O)[nH]2)c1O` gave FMDV antiviral -11%, Lassa entry inh inconclusive, HCMV inh -94* and Marburg entry inh inconclusive.
For O=C(NCN1CCN(c2ccccn2)CC1)c1cnccn1 the results were FMDV antiviral 6%, Lassa entry inh 4%, HCMV inh -19 and Marburg entry inh 14%.
Screening COc1ccc(C(=O)/C=C/C(=O)N(Cc2ccccc2)C(C(=O)NC2CCCCC2)c2ccncc2)c(O)c1 (configuration not stated) returned FMDV antiviral -12%, Lassa entry inh inconclusive, HCMV inh inconclusive and Marburg entry inh inconclusive.
CC(=O)c1cccc(NC(=S)NC(=O)c2cccc(C)c2)c1 was read as FMDV antiviral -8%, Lassa entry inh -5%, HCMV inh -13 and Marburg entry inh inconclusive.
Screening Fc1ccccc1Cn1c(-c2ccccc2)nc2ccccc21 returned FMDV antiviral inconclusive, Lassa entry inh inconclusive, HCMV inh -61* and Marburg entry inh -19%[46.1 µM].
For COc1ccc2cc(C(=O)N3CCN(Cc4ccc5c(c4)OCO5)CC3)[nH]c2c1 the results were FMDV antiviral -25%, Lassa entry inh inconclusive, HCMV inh 0 and Marburg entry inh inconclusive.
Screening COc1ccc(OC)c(C2=NS(=O)(=O)N(C)C(C(=O)Nc3ccc(C(C)=O)cc3)=C2)c1 returned FMDV antiviral -1%, Lassa entry inh 2%[46.1 µM], HCMV inh -25 and Marburg entry inh 20%[46.1 µM].
`CC1C=CCC2C(=O)N(c3cccc(C(=O)NCCc4ccccc4)c3)C(=O)C12` (configuration not stated) gave FMDV antiviral -12% and HCMV inh -61*.
